Measurements as given in PubChem BioAssay AID2534 (National Center for Advancing Translational Sciences (NCATS), 2010).
Inconclusive results are not listed. Calls of active or inactive are those of the source. The call rests on the fitted dose curve; in most records, active means well fitted curve in the direction sought with a large enough effect; inconclusive means small, poorly fitted or top-dose-only effect, or effect the other way, or another doubt; inactive means no such curve, though single readings can be large or run the other way.

molecular target: Pyruvate kinase PKLR (Homo sapiens) (UniProt P30613); experiment: Secondary Concentration-Response Assay for Activators of Human Reticulocyte Pyruvate Kinase: for Probe SAR; settings: purified hPK-R, ATP production, Kinase-Glo luminescence; series mostly up to 57.5 µM
From the text: NIH Chemical Genomics Center [NCGC]
Wael M. Rabeh, Lyudmila Nedyalkova and Hee-Wan Park [Structural Genomics Consortium, 100 College St. Toronto, Ontario, Canada]
Human pyruvate kinase reticulocyte (hPK-R) enzyme was supplied as a highly purified (>95% pure) preparation from Structural Genomics Consortium in Toronto (Ontario, Canada) and assayed for its ability to generate ATP from ADP using phosphoenolpyruvate (PEP) as a substrate. ATP generation was detected in a coupled reaction by luciferase-mediated luminescence, an ATP-dependent process. Pyruvate kinase substrates, PEP and ADP, were present in the assay at Km and approximately 10-fold below Km respectively. The enzyme was assayed at an intermediate level of activity to screen for both inhibitors and activators.
NCGC Assay Protocol Summary for R-isoform
Three uL of substrate mix (at r.t.) in assay buffer (50 mM Imidazole pH7.2, 50 mM KCl, 7 mM MgCl2, 0.01% Tween 20, 0.05% BSA) was dispensed into white solid bottom 1,536 well microtiter plates so that the final concentrations of substrates in the assay were 0.1 mM ADP and 0.5 mM PEP. 23 nL of compound were delivered by a pin tool and 1 uL of enzyme mix (final concentration of 0.1 nM) in assay buffer (4 degree Celsius) was added. Plates were incubated at room temperature for 1 hour. Two uL of detection mix (Kinase-Glo, Promega; at 4 degree Celsius protected from light) was added and luminescence read by a ViewLux (Perkin Elmer) at 1 second exposure/plate. Data were normalized to the uninhibited (row 31). Additionally, a no enzyme and 5-fold enzyme control was dispensed in row 32, split equally between the two conditions.

Chain of Pyruvate kinase PKLR (Homo sapiens) (P30613 whole entry, looked up): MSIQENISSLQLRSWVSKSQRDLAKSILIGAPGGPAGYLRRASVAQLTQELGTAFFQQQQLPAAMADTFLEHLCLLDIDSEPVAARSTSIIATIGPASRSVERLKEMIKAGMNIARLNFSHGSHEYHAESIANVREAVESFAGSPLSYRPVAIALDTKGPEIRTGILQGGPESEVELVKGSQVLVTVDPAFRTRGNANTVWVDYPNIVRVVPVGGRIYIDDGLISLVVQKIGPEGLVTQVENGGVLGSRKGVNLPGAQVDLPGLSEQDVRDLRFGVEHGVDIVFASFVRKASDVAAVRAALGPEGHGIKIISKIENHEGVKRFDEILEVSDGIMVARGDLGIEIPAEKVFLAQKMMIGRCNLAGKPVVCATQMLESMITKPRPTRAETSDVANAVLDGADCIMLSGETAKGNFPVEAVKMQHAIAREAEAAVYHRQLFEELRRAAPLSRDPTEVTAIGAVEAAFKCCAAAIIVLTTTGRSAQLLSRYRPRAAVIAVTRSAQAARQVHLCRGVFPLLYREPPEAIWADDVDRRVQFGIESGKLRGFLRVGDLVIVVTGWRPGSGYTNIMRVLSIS

outcome, inactive:
COc1cc(N2C(=O)c3ccccc3C2=O)c2ncccc2c1
COC(=O)c1ccc2c(c1)S(=O)(=O)N=C2Sc1cc(C)ccc1C
O=C1CCc2cc(S(=O)(=O)Nc3ccc(F)cc3)ccc2N1
O=C1CCc2cc(S(=O)(=O)Nc3ccc(Cl)c(Cl)c3)c(F)cc2N1
Cc1ccc(Cl)cc1NS(=O)(=O)c1cc2c(cc1Cl)CCC(=O)N2
O=C1CCc2cc([S+](=O)([O-])Nc3ccc(N[S+](=O)([O-])c4ccc5c(c4)CCC(=O)N5)cc3)ccc2N1
O=C1CCc2cc(S(=O)(=O)Nc3ccc(-c4ccccc4)cc3)ccc2N1
O=C1c2ccccc2C(=O)N1c1cccc2cccnc12
CC(C)Nc1cccc(S(=O)(=O)N2CCCN(S(=O)(=O)c3ccc4c(c3)OCCO4)CC2)c1
O=C1CCc2cc(S(=O)(=O)Nc3cccc(Oc4ccccc4)c3)ccc2N1
O=C1CCc2cc(S(=O)(=O)Nc3ccccc3Cl)ccc2N1
CNc1cccc(S(=O)(=O)N2CCCN(S(=O)(=O)c3ccc4c(c3)OCCO4)CC2)c1
Cc1cc(NS(=O)(=O)c2ccc3c(c2)CCC(=O)N3)ccc1F
Cc1cccc(NS(=O)(=O)c2ccc3c(c2)CCC(=O)N3)c1
Cc1ccc(C)c(SC2=N[S+](=O)([O-])c3cc(C(=O)Nc4ccc5ncccc5c4)ccc32)c1
Cc1ccc(C)c(OC2=NS(=O)(=O)c3ccccc32)c1
COc1ccc(NS(=O)(=O)c2ccc3c(c2)CCC(=O)N3)cc1
O=C1CCc2cc(S(=O)(=O)Nc3ccc4ccccc4c3)ccc2N1
Cc1ccc(C)c(SC2=NS(=O)(=O)c3cc(C(=O)NCc4ccccc4)ccc32)c1
Cc1ccc(NS(=O)(=O)c2ccc3c(c2)n(C)c(=O)n3C)cc1C
O=C1c2ccccc2C(=O)N1Cc1cccnc1
O=C1CCc2cc(S(=O)(=O)Nc3ccccc3-c3ccccc3)ccc2N1
O=C1c2ccccc2C(=O)N1c1cccc(Cl)c1
Cc1cc(N2C(=O)c3ccccc3C2=O)n[nH]1
O=C1NS(=O)(=O)c2ccccc21
Cc1ccc(NS(=O)(=O)c2ccc3c(c2)CCC(=O)N3)cc1
CN(C)c1cccc(S(=O)(=O)N2CCN(S(=O)(=O)c3ccc4c(c3)OCCO4)CC2)c1
O=C1CCc2cc(S(=O)(=O)Nc3ccccc3F)ccc2N1
N#Cc1cccc(NS(=O)(=O)c2ccc3c(c2)CCC(=O)N3)c1
Cc1ccccc1NS(=O)(=O)c1ccc2c(c1)CCC(=O)N2
O=C(O)c1ccccc1SC1=NS(=O)(=O)c2ccccc21
O=C1c2ccccc2C(=O)N1c1cccc2ncccc12
O=C1CCc2cc(S(=O)(=O)Nc3ccccn3)ccc2N1
Cc1ccc(NS(=O)(=O)c2cc3c(cc2Cl)CCC(=O)N3)cc1Cl
O=C1CCc2cc(S(=O)(=O)Nc3ccncc3)ccc2N1
O=C1c2ccccc2C(=O)N1c1cccnc1
Cc1ccc(NS(=O)(=O)c2ccc3c(c2)CCC(=O)N3)cc1F
O=C1CCc2cc(S(=O)(=O)Nc3cccc(Br)c3)ccc2N1
N#Cc1ccc(NS(=O)(=O)c2ccc3c(c2)CCC(=O)N3)cc1
O=C1c2ccccc2C(=O)N1c1noc2ccccc12
